Laboratory results: PubChem BioAssay (EPA / NIEHS)
Inconclusive results are not listed. Activity calls are given as the source filed them. How the source made its calls, unless noted: active means hit-call score of the fitted dose curve at least 0.9, where 1 is the maximum; inactive means score below 0.9.

How the values were obtained:
[1] = target: Hepatocyte nuclear factor 4-alpha (Homo sapiens) (UniProt P41235); test: ATG_HNF4a_TRANS: Attagene TRANS-FACTORIAL HepG2 Assay for human Hepatocyte Nuclear Factor 4 alpha (HNF4a) (AID 2282982; active means hit-call score of the fitted dose curve at least 0.9, where 1 is the maximum); details: HepG2 HNF4a transactivation reporter, mRNA readout
Procedure, shortened: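 Activity of an exogenous HNF4a–Gal4 fusion scored as induced GAL4-UAS reporter transcripts after 24 h chemical exposure of transfected human HepG2 cells. Read-out via RT-PCR with 6-FAM labelling and capillary electrophoresis; rise over DMSO baseline.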

[2] = ATG_M_06_TRANS: Attagene TRANS-FACTORIAL HepG2 Assay for M06 Transcription Factor (Internal Marker) (AID 2282983; active means hit-call score of the fitted dose curve at least 0.9, where 1 is the maximum); details: HepG2 Attagene TRANS M06 internal marker reporter
Procedure, shortened: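 Human liver HepG2 cells bearing transiently transfected chimeric NR-GAL4 reporter units were treated with chemicals for 24 h. Total RNA was reverse-transcribed, reporter sequences amplified and labelled, then quantified by capillary electrophoresis. Activity was fitted upward relative to DMSO.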

[3] = target: Nuclear receptor subfamily 4 group A member 2 (Homo sapiens) (UniProt P43354); test: ATG_NURR1_TRANS: Attagene TRANS-FACTORIAL HepG2 Assay for human Nuclear Receptor Related Protein 1 (NURR1) (AID 2282985; active means hit-call score of the fitted dose curve at least 0.9, where 1 is the maximum); details: HepG2 Attagene TRANS reporter, mRNA readout
Procedure, shortened: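 Reporter transcript induction, measured by RT-PCR with fluorescent labelling, HpaI digestion and capillary electrophoresis, after 24 hr dosing of human HepG2 cells transiently expressing an exogenous NR-Gal4 fusion with GAL4-UAS-driven reporters; DMSO as baseline.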

[4] = target: Transcriptional activator Myb (Homo sapiens) (UniProt P10242); test: ATG_Myb_CIS: Attagene CIS-FACTORIAL HepG2 Assay for human Myeloblastosis (Myb) Proto-Oncogene Transcription Factor (AID 2282986); details: HepG2 Attagene CIS-FACTORIAL Myb reporter transcription; actives raise or lower the signal
Procedure, shortened: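 After 24 h of compound dosing, total RNA from transfected HepG2 cells is reverse-transcribed and the reporter sequences amplified, labeled and separated by capillary electrophoresis. Values come from bidirectional fitting against DMSO.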

[5] = target: Nuclear respiratory factor 1 (Homo sapiens) (UniProt Q16656); test: ATG_NRF1_CIS: Attagene CIS-FACTORIAL HepG2 Assay for human Nuclear Respiratory Factor 1 (NRF1) Orphan Gene (AID 2282987); details: HepG2 NRF1 cis-element reporter, Attagene multiplex; actives raise or lower the signal
Procedure, shortened: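 Measured: fluorescent reporter-specific RT-PCR products from transfected HepG2 cells, separated by capillary electrophoresis. Exposure lasted 24 h. Analysis used bidirectional curve fitting with DMSO as negative control.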

[6] = ATG_NFI_CIS: Attagene CIS-FACTORIAL HepG2 Assay for human Nuclear Factor I (NFI) (AID 2282989); details: HepG2 cis-regulatory reporter, NFI response element transcription; actives raise or lower the signal
Procedure, shortened: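 HepG2, transient MRTU, 24 h exposure; RNA→cDNA→PCR→FAM label→HpaI→CE fluorescence. Bidirectional fit, DMSO = baseline.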

[7] = target: Myc proto-oncogene protein (Homo sapiens) (UniProt P01106); test: ATG_Myc_CIS: Attagene CIS-FACTORIAL HepG2 Assay for human Myelocytomatosis (Myc) Proto-Oncogene Transcription Factor (AID 2282990); details: HepG2, Attagene cis-reporter transcription factor activity; actives raise or lower the signal
Procedure, shortened: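 After 24 h chemical treatment of HepG2 cells carrying multiplexed cis-regulated reporter constructs, reporter transcripts quantified by RT-PCR and capillary electrophoresis of fluorescent fragments. Gain or loss fitted against DMSO baseline.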

[8] = ATG_NRF2_ARE_CIS: Attagene CIS-FACTORIAL HepG2 Assay for human Nuclear Factor Erythroid 2 Related Factor 2 (NFR2) response to Antioxidant Response Elements (ARE) (AID 2282992); details: HepG2 Attagene ARE/NRF2 reporter, transcription factor activity; actives raise or lower the signal
Procedure, shortened: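 Endogenous transcription factor activity read out as reporter transcript levels (RT-PCR plus capillary electrophoresis, fluorescence) in transiently transfected HepG2 cells. Measured at 24 h after dosing; gain or loss of signal fitted versus DMSO.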

[9] = ATG_Oct_MLP_CIS: Attagene CIS-FACTORIAL HepG2 Assay for human Octamer-Binding Transcription Factor (Oct) (AID 2282993); details: HepG2 Attagene cis-factorial Oct reporter, mRNA; actives raise or lower the signal
Procedure, shortened: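 Multiplexed cis-reporter assay in human liver HepG2 cells, 24 h incubation. Reporter RNA amplified and labelled, then resolved by capillary electrophoresis; DMSO serves as negative control and baseline.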

[10] = BSK_3C_TissueFactor: BioMAP Diversity Plus: 3C Assay for Tissue Factor Biomarker Activity (AID 2282997); details: BioMAP 3C HUVEC, tissue factor biomarker readout; actives raise or lower the signal
Procedure, shortened: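 Cells used were primary human umbilical vein endothelial cells. They were dosed with chemical, and after 24 h Tissue Factor was quantified by ELISA. Curves were fitted bidirectionally with DMSO as baseline.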

[11] = BSK_3C_uPAR: BioMAP Diversity Plus: 3C Assay for Urokinase-type plasminogen activator receptor (uPAR) Biomarker Activity (AID 2282998); details: BioMAP 3C HUVEC, uPAR biomarker ELISA; actives raise or lower the signal
Procedure, shortened: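 Dose primary human umbilical vein endothelial cells, incubate 24 h, measure cell-surface uPAR by ELISA, then fit the signal in both directions against the DMSO negative control.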

[12] = BSK_3C_VCAM1: BioMAP Diversity Plus: 3C Assay for Vascular cell adhesion molecule 1 (VCAM1) Biomarker Activity (AID 2282999); details: BioMAP 3C HUVEC, VCAM1 ELISA, cytokine-stimulated; actives raise or lower the signal
Procedure, shortened: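 Activity fitted in both directions relative to DMSO, with ELISA measurement of the surface marker on primary HUVEC (3C) at 24 h post-treatment; parallel SRB staining (0.1% SRB, TCA-fixed, 560 nm) flagged overt cytotoxicity.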

[13] = BSK_4H_Eotaxin3: BioMAP Diversity Plus: 4H Assay for Eotaxin 3 Biomarker Activity (AID 2283000); details: primary human endothelial cells (HUVEC); actives raise or lower the signal
Procedure, shortened: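 Endothelial primary cells (human umbilical vein) exposed to compound for 24 h. ELISA detection of Eotaxin-3.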

[14] = read-out: Intercellular Adhesion Molecule 1 (ICAM1), ICAM1 (gene 3383); test: BSK_3C_ICAM1: BioMAP Diversity Plus: 3C Assay for Intercellular Adhesion Molecule 1 (ICAM1) Biomarker Activity (AID 2283003); details: primary human endothelial cells (HUVEC); actives raise or lower the signal
Procedure, shortened: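 ELISA readout of ICAM1 in human umbilical vein endothelial cells in the 3C system, taken 24 h post-dose. Gain or loss of signal versus DMSO was fitted in both directions, with SRB total-protein staining run in parallel.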

[15] = ATG_M_32_TRANS: Attagene TRANS-FACTORIAL HepG2 Assay for M32 Transcription Factor (Internal Marker) (AID 2282984; active means hit-call score of the fitted dose curve at least 0.9, where 1 is the maximum;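 further: transcript level of a background control reporter unit measured by RT-PCR and capillary electrophoresis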); details: HepG2 Attagene TRANS M32 internal marker reporter
Procedure, shortened: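 Internal background reporter in transfected HepG2: after 24 h chemical exposure, RNA reverse-transcribed, reporter cDNA amplified, fluorescently labelled and HpaI-cut, then sized by capillary electrophoresis. Gain of signal fitted against DMSO control.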

[16] = target: human Peroxisome Proliferator-activated Receptor alpha (PPARa), PPARA (gene 5465) (UniProt Q07869); test: ATG_PPARa_TRANS: Attagene TRANS-FACTORIAL HepG2 Assay for human Peroxisome Proliferator-activated Receptor alpha (PPARa) (AID 2283001; active means hit-call score of the fitted dose curve at least 0.9, where 1 is the maximum;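 on AC50: potency for gain of reporter signal over DMSO so agonist or activator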)
Procedure, shortened: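 Reporter transcripts quantified by RT-PCR plus capillary electrophoresis after 24 h treatment, fitted upward relative to DMSO. Cells: human HepG2 transiently carrying multiple GAL4-UAS reporter units driven by NR-Gal4 chimeras.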

[17] = ATG_NF_kB_CIS: Attagene CIS-FACTORIAL HepG2 Assay for human Nuclear Factor Kappa B (NF-kB) (AID 2282991); details: HepG2 Attagene cis-factorial NF-kB reporter mRNA; actives raise or lower the signal
Procedure, shortened: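 Fluorescence of labelled RT-PCR products separated by capillary electrophoresis gives reporter mRNA levels from transfected HepG2 cells exposed 24 h; values are fitted in both directions relative to DMSO.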

[18] = target: Cellular tumor antigen p53 (Homo sapiens) (UniProt P04637); test: ATG_p53_CIS: Attagene CIS-FACTORIAL HepG2 Assay for human p53 Transcription Factor (AID 2282994); details: HepG2 p53 cis-element reporter, Attagene mRNA; actives raise or lower the signal
Procedure, shortened: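 Endogenous p53 activity read in transiently transfected HepG2 from a cis-element-driven reporter transcript after 24 h exposure. RNA reverse-transcribed, PCR-amplified, fluorescently labelled and sized by capillary electrophoresis; gain or loss fitted against DMSO baseline.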

[19] = target: human Peroxisome Proliferator-activated Receptor delta (PPARd), PPARD (gene 5467) (UniProt Q03181); test: ATG_PPARd_TRANS: Attagene TRANS-FACTORIAL HepG2 Assay for human Peroxisome Proliferator-activated Receptor delta (PPARd) (AID 2283002; active means hit-call score of the fitted dose curve at least 0.9, where 1 is the maximum)
Procedure, shortened: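 Read-out is induced reporter mRNA, quantified by RT-PCR with fluorescent labelling and capillary electrophoresis after 24 h dosing. Cells are HepG2 transiently carrying multiple GAL4-UAS reporter units driven by exogenous NR-GAL4 chimeras; DMSO serves as baseline.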

Measured: AC50

Transcriptional activator Myb (Homo sapiens), sequence (P10242 whole entry, looked up): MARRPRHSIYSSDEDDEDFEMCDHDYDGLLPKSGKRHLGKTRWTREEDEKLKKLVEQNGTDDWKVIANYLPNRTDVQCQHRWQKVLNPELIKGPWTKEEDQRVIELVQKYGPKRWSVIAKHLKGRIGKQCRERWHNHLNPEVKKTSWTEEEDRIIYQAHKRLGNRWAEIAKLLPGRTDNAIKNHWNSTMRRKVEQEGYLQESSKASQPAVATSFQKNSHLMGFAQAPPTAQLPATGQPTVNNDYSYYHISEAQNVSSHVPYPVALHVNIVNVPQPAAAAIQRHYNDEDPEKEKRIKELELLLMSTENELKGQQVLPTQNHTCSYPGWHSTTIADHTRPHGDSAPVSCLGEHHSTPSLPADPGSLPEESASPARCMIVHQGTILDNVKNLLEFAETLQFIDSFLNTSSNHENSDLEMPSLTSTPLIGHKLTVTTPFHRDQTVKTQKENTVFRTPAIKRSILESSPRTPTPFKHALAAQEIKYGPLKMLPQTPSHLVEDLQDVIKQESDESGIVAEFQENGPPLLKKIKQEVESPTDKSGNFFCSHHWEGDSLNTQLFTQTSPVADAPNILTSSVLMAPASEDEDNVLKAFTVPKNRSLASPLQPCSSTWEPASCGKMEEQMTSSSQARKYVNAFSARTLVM
Nuclear receptor subfamily 4 group A member 2 (Homo sapiens), sequence (P43354 whole entry, looked up, the tested form may be a part): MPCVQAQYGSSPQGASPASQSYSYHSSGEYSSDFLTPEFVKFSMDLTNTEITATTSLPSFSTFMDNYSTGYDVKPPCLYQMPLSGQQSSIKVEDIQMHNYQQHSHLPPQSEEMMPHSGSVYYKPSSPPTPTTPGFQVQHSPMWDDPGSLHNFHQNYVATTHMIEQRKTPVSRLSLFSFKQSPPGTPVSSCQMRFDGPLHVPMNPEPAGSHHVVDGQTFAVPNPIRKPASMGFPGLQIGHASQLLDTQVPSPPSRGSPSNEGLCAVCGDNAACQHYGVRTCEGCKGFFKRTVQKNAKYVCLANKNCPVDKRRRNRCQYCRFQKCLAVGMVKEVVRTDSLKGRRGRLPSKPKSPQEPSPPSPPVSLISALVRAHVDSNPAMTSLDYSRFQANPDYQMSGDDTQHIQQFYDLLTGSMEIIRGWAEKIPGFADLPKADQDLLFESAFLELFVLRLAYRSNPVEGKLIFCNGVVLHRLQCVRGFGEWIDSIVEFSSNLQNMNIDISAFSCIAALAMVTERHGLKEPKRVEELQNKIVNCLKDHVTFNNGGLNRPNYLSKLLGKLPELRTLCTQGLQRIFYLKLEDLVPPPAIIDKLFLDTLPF
Myc proto-oncogene protein (Homo sapiens), sequence (P01106 whole entry, looked up, the tested form may be a part): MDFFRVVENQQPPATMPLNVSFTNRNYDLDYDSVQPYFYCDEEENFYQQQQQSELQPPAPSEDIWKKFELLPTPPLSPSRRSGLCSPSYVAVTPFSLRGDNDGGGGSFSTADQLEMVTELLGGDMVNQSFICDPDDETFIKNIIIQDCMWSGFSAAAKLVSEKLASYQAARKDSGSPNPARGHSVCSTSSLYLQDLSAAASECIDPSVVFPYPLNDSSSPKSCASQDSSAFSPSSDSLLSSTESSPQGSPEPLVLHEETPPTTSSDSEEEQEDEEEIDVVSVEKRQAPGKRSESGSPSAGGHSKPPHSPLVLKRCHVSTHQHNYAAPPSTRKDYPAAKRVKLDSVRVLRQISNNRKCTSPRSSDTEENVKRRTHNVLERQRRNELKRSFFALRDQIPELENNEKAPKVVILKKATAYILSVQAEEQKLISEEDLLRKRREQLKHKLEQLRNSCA
human Peroxisome Proliferator-activated Receptor delta (PPARd), PPARD (gene 5467), sequence (Q03181 whole entry, looked up, the tested form may be a part): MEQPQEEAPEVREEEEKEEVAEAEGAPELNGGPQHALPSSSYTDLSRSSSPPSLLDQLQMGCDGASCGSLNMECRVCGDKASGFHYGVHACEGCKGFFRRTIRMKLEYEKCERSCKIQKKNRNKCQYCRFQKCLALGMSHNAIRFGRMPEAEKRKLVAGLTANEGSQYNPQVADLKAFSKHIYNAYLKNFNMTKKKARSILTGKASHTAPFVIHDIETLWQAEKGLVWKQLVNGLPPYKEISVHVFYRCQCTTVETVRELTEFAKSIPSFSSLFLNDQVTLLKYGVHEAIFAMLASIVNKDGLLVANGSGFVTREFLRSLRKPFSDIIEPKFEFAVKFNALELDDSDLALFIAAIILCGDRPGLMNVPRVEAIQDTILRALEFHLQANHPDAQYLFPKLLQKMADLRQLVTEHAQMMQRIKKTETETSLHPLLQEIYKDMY
Hepatocyte nuclear factor 4-alpha (Homo sapiens), sequence (P41235 whole entry, looked up, the tested form may be a part): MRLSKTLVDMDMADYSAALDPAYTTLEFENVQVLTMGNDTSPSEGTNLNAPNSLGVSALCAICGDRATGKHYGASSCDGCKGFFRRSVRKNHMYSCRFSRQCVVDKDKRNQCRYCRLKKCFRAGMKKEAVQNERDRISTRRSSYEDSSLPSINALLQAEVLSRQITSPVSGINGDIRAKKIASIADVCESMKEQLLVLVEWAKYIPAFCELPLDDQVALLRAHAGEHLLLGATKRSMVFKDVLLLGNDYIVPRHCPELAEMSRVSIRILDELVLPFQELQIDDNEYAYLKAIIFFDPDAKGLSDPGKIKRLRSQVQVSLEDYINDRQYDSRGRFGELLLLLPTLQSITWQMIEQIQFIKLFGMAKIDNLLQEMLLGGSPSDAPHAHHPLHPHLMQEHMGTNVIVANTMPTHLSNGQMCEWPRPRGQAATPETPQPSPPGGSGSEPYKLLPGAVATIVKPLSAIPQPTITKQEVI
Cellular tumor antigen p53 (Homo sapiens), sequence (P04637 whole entry, looked up): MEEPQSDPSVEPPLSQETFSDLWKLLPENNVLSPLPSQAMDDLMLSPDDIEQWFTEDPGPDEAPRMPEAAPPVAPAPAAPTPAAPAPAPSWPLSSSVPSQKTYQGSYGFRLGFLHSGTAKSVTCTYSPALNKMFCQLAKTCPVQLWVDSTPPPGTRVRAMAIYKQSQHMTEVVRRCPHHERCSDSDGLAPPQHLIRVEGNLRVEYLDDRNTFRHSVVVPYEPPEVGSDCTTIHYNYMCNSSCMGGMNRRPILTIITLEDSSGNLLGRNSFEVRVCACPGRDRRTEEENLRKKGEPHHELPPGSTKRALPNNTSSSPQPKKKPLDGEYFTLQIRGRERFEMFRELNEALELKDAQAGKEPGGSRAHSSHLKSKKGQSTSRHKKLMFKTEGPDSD
Nuclear respiratory factor 1 (Homo sapiens), sequence (Q16656 whole entry, looked up): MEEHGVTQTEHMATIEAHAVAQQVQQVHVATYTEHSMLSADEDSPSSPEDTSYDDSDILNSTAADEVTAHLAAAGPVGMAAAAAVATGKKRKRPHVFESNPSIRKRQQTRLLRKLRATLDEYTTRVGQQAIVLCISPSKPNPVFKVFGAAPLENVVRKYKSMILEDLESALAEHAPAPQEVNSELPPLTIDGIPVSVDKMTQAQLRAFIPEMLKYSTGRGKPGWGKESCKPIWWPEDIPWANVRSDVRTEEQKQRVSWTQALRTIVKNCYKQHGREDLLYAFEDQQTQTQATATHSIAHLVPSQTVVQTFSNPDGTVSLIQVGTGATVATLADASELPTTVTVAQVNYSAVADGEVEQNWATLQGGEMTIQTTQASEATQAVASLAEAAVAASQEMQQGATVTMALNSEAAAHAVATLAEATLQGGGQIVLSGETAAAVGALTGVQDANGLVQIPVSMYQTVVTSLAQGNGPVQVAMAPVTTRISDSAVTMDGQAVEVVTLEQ
human Peroxisome Proliferator-activated Receptor alpha (PPARa), PPARA (gene 5465), sequence (Q07869 whole entry, looked up, the tested form may be a part): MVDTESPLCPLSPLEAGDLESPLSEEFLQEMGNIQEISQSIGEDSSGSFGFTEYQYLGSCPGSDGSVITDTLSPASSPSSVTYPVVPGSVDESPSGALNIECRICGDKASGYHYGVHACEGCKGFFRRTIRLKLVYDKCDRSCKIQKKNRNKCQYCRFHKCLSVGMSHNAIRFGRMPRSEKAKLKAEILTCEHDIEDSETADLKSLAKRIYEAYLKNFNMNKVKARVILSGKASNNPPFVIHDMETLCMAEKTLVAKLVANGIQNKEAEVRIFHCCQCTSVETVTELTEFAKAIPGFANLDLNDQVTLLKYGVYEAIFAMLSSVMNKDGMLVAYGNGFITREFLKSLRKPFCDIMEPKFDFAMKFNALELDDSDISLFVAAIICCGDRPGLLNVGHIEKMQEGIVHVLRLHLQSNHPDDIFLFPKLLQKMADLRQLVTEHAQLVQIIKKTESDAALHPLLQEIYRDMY

CN(C)C(=S)S
active: [8] 26.8 µM
not listed: [15] | [16] | [17] | [18] | [19]
inactive: all other assays above

C=CC(=O)NC(C)(C)CC(C)=O
inactive: [1] | [2] | [15] | [4] | [5] | [6] | [7] | [8] | [9] | [16]

C=CCOC(F)(C(F)(F)F)C(F)(F)F
not listed: [5] | [10] | [11] | [12] | [13] | [14] | [15]
inactive: all other assays above

CC(=Cc1ccccc1)[N+](=O)[O-]
active: [5] 17.2 µM | [7] 18.6 µM | [17] 11.1 µM | [8] 2.61 µM | [16] 11.1 µM
inactive: [1] | [2] | [3] | [4] | [6] | [9]

Nc1ccc(N)cc1
not listed: [3] | [8] | [18] | [19]
inactive: all other assays above

CC(C=O)Cc1ccc2c(c1)OCO2 (configuration not stated)
not listed: [12] | [15] | [19]
inactive: all other assays above

CC(C)[N+](=O)[O-]
not listed: [3] | [10] | [11] | [12] | [13] | [14] | [16]
inactive: all other assays above

CCOC(=O)CC(=O)CCl
active: [17] 56.8 µM | [8] 181 µM | [9] 24.3 µM | [11] 0.0141 µM | [12] 20 µM | [13] 20 µM
not listed: [7] | [15] | [18] | [19]
inactive: all other assays above

N#CCC#N
not listed: [5] | [10] | [11] | [12] | [13] | [14] | [15]
inactive: all other assays above

O=S(=O)(F)C(F)(F)C(F)(F)C(F)(F)C(F)(F)F
inactive: [1] | [2] | [15] | [4] | [5] | [6] | [17] | [8] | [9] | [16]
